Test results as given in PubChem BioAssay (Tox21).
Results filed as inconclusive are left out. The source made the active and inactive calls. Unless noted, the call rests on the fitted dose curve; in most records, active means well fitted curve in the direction sought with a large enough effect in the repeat runs; inconclusive means weak or mixed curves; inactive means no such curve, though single readings can be large; an effect the other way counts as inactive or inconclusive.

Legend:
[1] = A CellTox Green Cytotoxicity Assay to monitor cytotoxicity in HEK293 cells - 32 hour (AID 1224881); further: nearly all actives have a fitted effect of over 40% in size
In short: (§1)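 Tox21 screen in HEK293: membrane-impermeant cyanine dye fluoresces on binding dead-cell DNA; compound pinned 5 h post-seeding, plates held at 37 C, signal read repeatedly through 40 h.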

[2] = A CellTox Green Cytotoxicity Assay to monitor cytotoxicity in HepG2 cells - 0 hour (AID 1224882); further: nearly all actives have a fitted effect of over 35% in size
In short: (§2)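 Measurements at 0, 8, 16, 24, 32 and 40 h of treatment captured CellTox Green fluorescence in HepG2 cells that had been co-plated with reagent and preincubated 5 h at 37 C/5% CO2.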

[3] = A CellTox Green Cytotoxicity Assay to monitor cytotoxicity in HepG2 cells - 32 hour (AID 1224883); further: nearly all actives have a fitted effect of over 50% in size
In short: as §2

[4] = A CellTox Green Cytotoxicity Assay to monitor cytotoxicity in HEK293 cells - 8 hour (AID 1224884); further: nearly all actives have a fitted effect of over 35% in size
In short: as §1

[5] = qHTS RealTime-Glo MT Cell Viability Assay in HepG2 cells - 16 hour (AID 1224885); further: nearly all actives have a fitted effect of over 50% in size
In short: (§3)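 HepG2 cells were seeded at 600 cells/well together with NanoLuc luciferase and a cell-permeant prosubstrate, preincubated 5 h at 37 C/5% CO2, then pin-dosed with compounds in DMSO. Nonlytic luminescence from viable cells was read at each time point.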

[6] = qHTS RealTime-Glo MT Cell Viability Assay in HEK293 cells - 24 hour (AID 1224886); further: top concentration of the series differs between compounds; nearly all actives have a fitted effect of over 50% in size
In short: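 HEK293 cells were seeded at 600 cells/well together with NanoLuc luciferase and cell-permeant prosubstrate, preincubated 5 h at 37 C/5% CO2, then given compound in DMSO by pintool. Luminescence from viable-cell prosubstrate reduction was read repeatedly over 40 h.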

[7] = qHTS RealTime-Glo MT Cell Viability Assay in HEK293 cells - 8 hour (AID 1224887); further: top concentration of the series differs between compounds; nearly all actives have a fitted effect of over 50% in size
In short: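 HEK293 + NanoLuc + prosubstrate, 600 cells/well; 5 h, 37 C/5% CO2; compound 23 nL in DMSO by pintool; 37 C; luminescence read at 0, 8, 16, 24, 32 and 40 h time points.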

[8] = qHTS RealTime-Glo MT Cell Viability Assay in HepG2 cells - 0 hour (AID 1224889); further: nearly all actives have a fitted effect of over 50% in size
In short: as §3

[9] = A CellTox Green Cytotoxicity Assay to monitor cytotoxicity in HepG2 cells - 8 hour (AID 1224890); further: nearly all actives have a fitted effect of over 45% in size
In short: as §2

[10] = qHTS assay to identify small molecule antagonists of the estrogen receptor alpha (ER-alpha) signaling pathway using the BG1 cell line in the presence of 0.1 nM 17-beta-estradiol - cell viability counter screen (AID 1259241); further: nearly all actives have a fitted effect of over 40% in size
In short: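 Cells were plated and left 24 hr, compounds in DMSO were pinned in, 17beta-estradiol was added to 0.1 nM final, and after 22 hr CellTiter-Fluor reagent was added for 30 min before fluorescence was read.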

[11] = qHTS assay to identify small molecule antagonists of the androgen receptor (AR) signaling pathway using the MDA cell line in the presence of 0.5 nM R1881 - cell viability counter screen (AID 1259242); further: nearly all actives have a fitted effect of over 45% in size
In short: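 Concentration-response screen of compounds for toxicity in MDA-kb2 reporter cells: 16 hr at 37C with 0.5 nM R1881, endpoint live-cell protease fluorescence measured in the reporter wells.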

[12] = qHTS assay to identify small molecule phospholipidosis (PLD) inducers (AID 1259344; active means well fitted curve in the direction sought with a large enough effect; an effect the other way counts as inactive or inconclusive)
In short: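 Phospholipid accumulation was scored by imaging: fixed, Hoechst-counterstained HepG2 cells stained with LipidTOX Red after 24 h compound exposure at 37 C. Read-outs were pit count and pit intensity per well or per cell, with amiodarone and DMSO controls.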

[13] = qHTS assay to identify small molecule HDAC inhibitors - cell viability counter screen (AID 1259365)
In short: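 Counter screen in wild-type HCT-116 cells: compounds dissolved in DMSO are pin-transferred onto overnight-plated cells and left 2hr at 37C. ATP-based CellTiter-Glo luminescence then measures viable cells.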

[14] = qHTS assay to identify small molecule agonists of the sonic hedgehog signaling (Shh) pathway - cell viability counter screen (AID 1259366); further: nearly all actives have a fitted effect of over 50% in size
In short: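 Cells are plated at 2,000 per well and left 4hr at 37C, 5% CO2 before compound addition. After 23hr of treatment, CellTiter-Fluor reagent is added for 1hr at 37C and fluorescence is measured.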

[15] = qHTS assay to identify small molecule agonists of the sonic hedgehog signaling (Shh) pathway (AID 1259368; calls by dose curve;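 further: NIH/3T3-derived 3T3Gli1-Luc cells carrying a stable Gli1-driven firefly luciferase reporter; series mostly up to about 92 µM; nearly all actives have a fitted effect of over 15% in size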)
In short: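 Hedgehog pathway agonism scored by increased firefly luciferase luminescence in 3T3Gli1-Luc cells treated 24 hr at 37 C; detection used a 30 min room-temperature reagent incubation.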

[16] = A CellTox Green Cytotoxicity Assay to monitor cytotoxicity in HEK293 cells - 16 hour (AID 1224888); further: nearly all actives have a fitted effect of over 35% in size
In short: as §1

[17] = molecular target: Androgen receptor (Homo sapiens) (UniProt P10275); assay: qHTS assay to identify small molecule antagonists of the androgen receptor (AR) signaling pathway using the MDA cell line in the presence of 0.5 nM R1881 (AID 1259243); further: nearly all actives have a fitted effect of over 50% in size
In short: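 With R1881 held at 0.5 nM (final), compound effects on MMTV-luciferase expression in MDA-kb2 cells were scored by luminescence after a 16 hr, 37C incubation.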

[18] = molecular target: Estrogen receptor (Homo sapiens) (UniProt P03372); assay: qHTS assay to identify small molecule antagonists of the estrogen receptor alpha (ER-alpha) signaling pathway using the BG1 cell line in the presence of 0.1 nM 17-beta-estradiol (AID 1259244); further: nearly all actives have a fitted effect of over 50% in size
In short: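 Compounds were tested against 0.1 nM (final) 17beta-estradiol in VM7Luc4E2 cells, which express full-length ER-alpha and an ERE-luciferase reporter; luminescence was recorded following 22 h exposure.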

[19] = qHTS assay to identify small molecule HDAC inhibitors (AID 1259364);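 further: wild-type HCT-116 cells with endogenous class I/II HDAC activity; top concentration of the series differs between compounds; nearly all actives have a fitted effect of over 45% in size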
In short: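 Screening used wild-type human colon HCT-116 cells incubated overnight, dosed with compounds for 2 hours, and assayed with a homogeneous luminogenic HDAC I/II reagent for 30 minutes at room temperature.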

[20] = qHTS assay to identify small molecule antagonists of the sonic hedgehog signaling (Shh) pathway - cell viability counter screen (AID 1259367); further: nearly all actives have a fitted effect of over 55% in size
In short: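 Viability was read by CellTiter-Fluor fluorescence in the same wells, reagent added 23 hr into compound treatment and incubated 1 hr at 37C. The 3T3 Gli1-Luc reporter cells (2,000/well) received conditioned medium after compound and ran 24 hr.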

Measured: Potency

Sequence of Estrogen receptor (Homo sapiens) (P03372 whole entry, looked up): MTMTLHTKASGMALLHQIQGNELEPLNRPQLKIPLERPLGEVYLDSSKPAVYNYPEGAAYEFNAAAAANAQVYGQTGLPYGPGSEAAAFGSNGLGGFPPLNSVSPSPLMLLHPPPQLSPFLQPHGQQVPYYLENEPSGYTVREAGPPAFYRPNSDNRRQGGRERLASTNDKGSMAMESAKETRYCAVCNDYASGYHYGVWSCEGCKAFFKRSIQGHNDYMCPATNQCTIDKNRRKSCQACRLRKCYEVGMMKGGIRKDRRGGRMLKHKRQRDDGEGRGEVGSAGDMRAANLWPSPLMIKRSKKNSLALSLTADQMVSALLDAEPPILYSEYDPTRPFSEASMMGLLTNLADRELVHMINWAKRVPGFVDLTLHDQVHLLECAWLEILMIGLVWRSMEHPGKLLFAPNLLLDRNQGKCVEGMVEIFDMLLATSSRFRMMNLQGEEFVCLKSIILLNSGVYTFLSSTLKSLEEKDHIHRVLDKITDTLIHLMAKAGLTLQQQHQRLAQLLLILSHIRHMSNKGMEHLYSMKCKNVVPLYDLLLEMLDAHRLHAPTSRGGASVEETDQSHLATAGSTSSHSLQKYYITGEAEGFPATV
Sequence of Androgen receptor (Homo sapiens) (P10275 whole entry, looked up): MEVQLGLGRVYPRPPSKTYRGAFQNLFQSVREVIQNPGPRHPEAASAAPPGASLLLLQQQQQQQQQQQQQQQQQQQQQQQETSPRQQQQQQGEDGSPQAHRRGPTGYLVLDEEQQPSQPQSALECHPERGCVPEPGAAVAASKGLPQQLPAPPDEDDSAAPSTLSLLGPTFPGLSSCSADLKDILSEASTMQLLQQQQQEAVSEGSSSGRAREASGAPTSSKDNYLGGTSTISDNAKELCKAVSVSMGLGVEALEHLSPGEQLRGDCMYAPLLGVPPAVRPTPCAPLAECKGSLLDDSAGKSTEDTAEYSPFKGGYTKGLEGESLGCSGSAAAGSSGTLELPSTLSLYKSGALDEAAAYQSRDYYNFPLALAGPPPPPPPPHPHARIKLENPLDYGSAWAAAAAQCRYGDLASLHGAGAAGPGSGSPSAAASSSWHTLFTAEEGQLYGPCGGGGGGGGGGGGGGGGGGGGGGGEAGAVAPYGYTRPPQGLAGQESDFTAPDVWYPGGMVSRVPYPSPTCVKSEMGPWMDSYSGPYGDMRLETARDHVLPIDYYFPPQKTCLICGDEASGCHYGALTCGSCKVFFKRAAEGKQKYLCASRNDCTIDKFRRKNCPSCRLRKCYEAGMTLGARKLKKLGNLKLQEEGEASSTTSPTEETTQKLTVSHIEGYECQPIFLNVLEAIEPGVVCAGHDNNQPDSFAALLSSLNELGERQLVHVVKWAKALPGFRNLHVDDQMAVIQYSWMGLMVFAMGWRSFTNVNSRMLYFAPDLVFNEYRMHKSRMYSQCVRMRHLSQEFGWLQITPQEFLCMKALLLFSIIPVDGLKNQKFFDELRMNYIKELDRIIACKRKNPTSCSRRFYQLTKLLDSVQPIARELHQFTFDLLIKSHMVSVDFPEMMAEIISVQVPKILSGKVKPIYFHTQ

N[C@H](Cc1c[nH]c2ccccc12)C(=O)O
not listed: [16] | [17] | [18] | [19] | [20]
inactive: all other assays above

OCc1ccccc1
not listed: [20]
inactive: all other assays above

CNC(=O)Oc1ccc2c(c1)[C@]1(C)CCN(C)[C@@H]1N2C
not listed: [17] | [18] | [20]
inactive: all other assays above

CCNC(=S)NCC
not listed: [12] | [17] | [18] | [19]
inactive: all other assays above

Clc1ccccn1
not listed: [12] | [17] | [18]
inactive: all other assays above

O=C(O)c1ccccc1C(=O)O
not listed: [5] | [12] | [16] | [17] | [18] | [20]
inactive: all other assays above

CCCCCCCC=O
not listed: [3] | [12] | [17]
inactive: all other assays above

C[C@]12CC[C@@H]3c4ccc(O)cc4CC[C@H]3[C@@H]1C[C@@H](O)[C@@H]2O
not listed: [5] | [9] | [17] | [18] | [19]
inactive: all other assays above
